MCF10A rereplic: DNA re-replication induction in MCF 10a cells; Potency, µM (top dose mostly 46.1 µM), most hits filed as activators; hit rate 2.9% among 350,000; MCF 10A DNA re-replication, Hoechst nuclear intensity, 48 h; note: nearly all actives have a fitted effect of over 50% in size
PINK1 modulator: modulators of PINK1 expression. Potency, µM (titrated, usually from 76.6 µM), most hits filed as activators. hit rate 0.2% among 410,000. AID 624263. PINK1 immunofluorescence, high-content cytometry, 24 h; active = well fitted activation curve with a large enough effect; inconclusive = small, poorly fitted or top-dose-only effect; cell line not stated here; note: nearly all actives have a fitted effect of over 65% in size
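Decision-based qHTS: stable cells, 24 h exposure to five compound concentrations, CCCP as control. Fixed cells stained for PINK1 plus nuclear, mitochondrial and cell markers, cytometer read.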
SW480 rerep: DNA re-replication induction in SW480 cells; SW480 DNA re-replication, Hoechst DNA content imaging, 48 h; Potency, µM (top dose mostly 46.1 µM), hits mostly activators; hit rate 1.8% among 340,000; AID 624297; note: nearly all actives have a fitted effect of over 55% in size
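Cells (250 per well) received 23 nL compound or DMSO by pin tool and were kept 48 hr at 37 C, 5% CO2. Nuclei were then stained with Hoechst for 40 min and scanned for DNA content.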
S2 tox: cell viability loss in ATXN counter-screen; S2 cells (HEK-293 line with an ATXN2-luciferase reporter) viability, CellTiter-Fluor protease fluorescence, 24 h; Potency, µM (series often up to 56.7 µM), actives largely listed as cytotoxic; hit rate 0.49% among 400,000; AID 651635; note: nearly all actives have a fitted effect of over 40% in size
ATXN2 expr inh: ATXN2 expression inhibition; HEK-293 ATXN2-luciferase reporter, luminescence, 24 h; Potency, µM (series often up to 57 µM), actives largely listed as inhibitors; hit rate 0.72% among 360,000; AID 1745845; note: nearly all actives have a fitted effect of over 55% in size
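qHTS (up to 57 uM final) was run with 24 h compound exposure of reporter cells at 37 °C. Each well was multiplexed: SteadyGlo luminescence measured ATXN2-luciferase expression after a fluorogenic Gly-Phe-AFC viability readout (25 uM final).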
IL1B secr inh: inflammasome signaling inhibition, IL-1 beta readout. AID 743279. THP-1 LPS/ATP IL-1B secretion, AlphaLISA, 16 h; active compounds read low. hit rate 4.7% among 360,000. activity change, % at 57.5 µM; in the data active = activity change below about -50%; inconclusive = mostly about -30% to -49%
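THP-1 cells pretreated 1 hr with compounds (up to 57.5 uM final), then stimulated with LPS (250 ng/mL final) plus ATP (1.25 mM final); secreted IL-1B measured by AlphaLISA after 16 hr, decreased signal indicating inhibition.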
Of the large screens only hits and unclear results are named; the others gave an inactive call; ! = not confirmed by another sample. Sampled rows, rich in hits. Any-hit rate of the full collection: about 7.1%. Unless noted, calls come from the whole dose curve; as a rule, active = well fitted curve in the direction sought with a large enough effect; inconclusive = small, poorly fitted or top-dose-only effect, or another doubt; inactive = no such curve, though single readings can be large; an effect the other way counts as inactive or inconclusive.

Cc1ccccc1Cn1cnc2nc3c(cc2c1=O)CC(C)CC3 (configuration not stated)	none (no result: MCF10A rereplic, SW480 rerep, IL1B secr inh)
O=C(NC(NNc1ccc([N+](=O)[O-])cc1)(C(F)(F)F)C(F)(F)F)c1ccccc1Cl	MCF10A rereplic inconclusive
CC(C)C[C@H](NC(=O)c1nc[nH]c1C(=O)NC(c1ccccc1)c1ccccc1)C(=O)OC(C)(C)C	MCF10A rereplic inconclusive, SW480 rerep inconclusive, S2 tox inconclusive, ATXN2 expr inh inconclusive, IL1B secr inh -69
CN(C)C(CNC(=O)c1ccc(Cl)c(S(=O)(=O)N2CCCCCC2)c1)c1ccccc1 (configuration not stated)	SW480 rerep inconclusive, IL1B secr inh -59.4
Cc1cc2c(cc(C(=O)OCC(=O)NCc3cccs3)n2C(C)C)o1	MCF10A rereplic 2.9µM, SW480 rerep 8.2µM (no result: PINK1 modulator)
CCCCCc1cc(=O)oc2c(C(CCN3CCCCC3)c3cc(OC)c(OC)c(OC)c3)c(OC)cc(OC)c12 (configuration not stated)	S2 tox 20µM, ATXN2 expr inh 32µM
CCN(CC)S(=O)(=O)c1cc(-c2ccc(=O)n(C(C)C(=O)Nc3cccc(C#N)c3)n2)ccc1C (configuration not stated)	none (no result: MCF10A rereplic, SW480 rerep, IL1B secr inh)
Cc1cccc(-c2nnc3n(CCc4ccccc4)c(=O)c4ccccc4n23)c1	none (no result: MCF10A rereplic, SW480 rerep, IL1B secr inh)
Cc1ncc(CO)c2c1Oc1nc(-c3ccccc3)nc(SCC(=O)Nc3cccc(C(F)(F)F)c3)c1C2	none (no result: MCF10A rereplic, SW480 rerep, S2 tox, ATXN2 expr inh, IL1B secr inh)
O=C(NCc1ccncc1)c1cnn(-c2ncc3c(n2)-c2ccccc2CC3)c1C1CC1	none (no result: MCF10A rereplic, SW480 rerep, ATXN2 expr inh, IL1B secr inh)
COc1cc(C2c3cc4c(cc3OC(C)(N3CCCC3)C2C)OCO4)cc(OC)c1OC (configuration not stated)	MCF10A rereplic 0.65µM, SW480 rerep 5.2µM, S2 tox inconclusive
C/C=C1\NC(=O)[C@H]2CSSCC/C=C/[C@H](CC(=O)N[C@H](C(C)C)C(=O)N2)OC(=O)C(C(C)C)NC1=O (some centres not stated)	S2 tox 4.5µM (no result: MCF10A rereplic, PINK1 modulator, SW480 rerep, ATXN2 expr inh, IL1B secr inh)
COc1cnn(-c2ccc(F)cc2)c(=O)c1Br	none
Cc1cccc(Nc2nc(-c3ccccc3)c(C(=O)Nc3cccnc3)s2)c1	MCF10A rereplic 23µM, SW480 rerep 16µM, IL1B secr inh -61 (no result: S2 tox)
COc1ccc(C(=O)NCCn2cc(SCC(=O)Nc3ccc(F)cc3)c3ccccc32)cc1	S2 tox 31.6µM, ATXN2 expr inh inconclusive (no result: MCF10A rereplic, SW480 rerep, IL1B secr inh)
Cc1ccc(NC(=S)Nc2ccc(OC(F)F)c(Cl)c2)cc1Cl	MCF10A rereplic inconclusive, PINK1 modulator inconclusive, ATXN2 expr inh inconclusive, IL1B secr inh -92
COc1ccc(N/C=C/C(=O)c2ccc(Cl)cc2)cc1	MCF10A rereplic inconclusive
CCCCCn1c(CCCNC(=O)c2cccc(C)c2)nc2ccccc21	PINK1 modulator inconclusive, S2 tox inconclusive (no result: MCF10A rereplic, SW480 rerep, IL1B secr inh)
O=C(Nc1cccnc1)c1ccc2nc(-c3ccccc3)c(-c3ccccc3)nc2c1	MCF10A rereplic inconclusive
COc1cccc(N2CCN(C(=O)c3cccn3-c3nnc(N4CCCCC4)s3)CC2)c1	none (no result: MCF10A rereplic, SW480 rerep, S2 tox, ATXN2 expr inh, IL1B secr inh)
Cc1nn(Cc2ccc(F)cc2)c2sc(C(=O)Nc3nccs3)cc12	MCF10A rereplic inconclusive
O=C(c1ccco1)N(Cc1cccc([N+](=O)[O-])c1)c1ccc(Br)cc1	IL1B secr inh -54
COc1ccc(-c2ccc(-c3nc4ccc(C)cn4c3NC3CCCCC3)cc2OC)cc1	MCF10A rereplic inconclusive, PINK1 modulator inconclusive, SW480 rerep inconclusive, ATXN2 expr inh inconclusive, IL1B secr inh -55!
CCCC(=O)NC(c1ccc2c(c1)OCO2)c1cc(Cl)c2cccnc2c1O (configuration not stated)	MCF10A rereplic inconclusive, SW480 rerep inconclusive, ATXN2 expr inh 8.91µM, IL1B secr inh -82.1
Cc1cccc2c(N=O)c(O)[nH]c12	SW480 rerep inconclusive, IL1B secr inh inconclusive
O=C(O)CCCCN1C(=O)/C(=C\c2ccc(OCc3ccccc3)c(OCc3ccccc3)c2)SC1=S	S2 tox inconclusive, IL1B secr inh -93
COC(=O)CSc1nnc(COc2ccc([N+](=O)[O-])cc2)n1C	none
COc1cccc2c1OCC(CN1CCN(Cc3ccccc3F)C(CCO)C1)=C2 (configuration not stated)	MCF10A rereplic 0.73µM, SW480 rerep inconclusive
CSc1nn(Cc2cccc(F)c2)c(N(C(C)=O)C(C)=O)c1S(=O)(=O)c1ccccc1	S2 tox 18µM, ATXN2 expr inh inconclusive (no result: MCF10A rereplic, SW480 rerep, IL1B secr inh)
COc1ccc(C(=O)C2CCCN(C(=O)c3cccnc3SC)C2)c(C)c1 (configuration not stated)	IL1B secr inh -70.0
CC(C)[N+]1(C)[C@@H]2CC[C@H]1CC(OC(=O)[C@@H](CO)c1ccccc1)C2 (some centres not stated)	none (no result: MCF10A rereplic, PINK1 modulator, SW480 rerep, ATXN2 expr inh, IL1B secr inh)
O=C(O)c1ccc(Oc2nc3ccccc3s2)cc1	S2 tox inconclusive
O=C(NNC(=O)c1cc(-c2ccccc2)nc2ccccc12)Nc1cccc(Cl)c1	MCF10A rereplic 11.6µM, S2 tox inconclusive
COc1cccc(-c2nn3c(-c4ccccn4)nnc3s2)c1	none (no result: IL1B secr inh)
CCCCCCCC(=O)N/N=C/c1ccc(Br)cc1	MCF10A rereplic 7.31µM
O=S(=O)(CCN1CCSCC1)c1ccc(Cl)cc1	MCF10A rereplic inconclusive, SW480 rerep inconclusive, S2 tox inconclusive, IL1B secr inh -73
CCOC(=O)c1c(-c2cccs2)csc1NC(=O)CN1CC(C)OC(C)C1 (configuration not stated)	MCF10A rereplic 21µM, SW480 rerep inconclusive
O=C(CN1CCN(C(=O)c2ccc(-c3nc4ccccc4s3)o2)CC1)Nc1ccc(F)cc1	S2 tox inconclusive, ATXN2 expr inh inconclusive
COc1cccc(N2CCN(C(=O)c3cnn(-c4ccc(C)cc4C)c3C3CCN(C(=O)OC(C)(C)C)CC3)CC2)c1	S2 tox inconclusive, ATXN2 expr inh inconclusive (no result: MCF10A rereplic, SW480 rerep, IL1B secr inh)
CN1C(=O)c2ccccc2Sc2ccc(NC(=O)c3ccccc3F)cc21	ATXN2 expr inh inconclusive (no result: MCF10A rereplic, SW480 rerep, IL1B secr inh)
COC(=O)C1=CN(c2cc(C)cc(C)c2)C=C(C(=O)OC)C1c1ccc(OC)c(O)c1	SW480 rerep inconclusive
On1onc2c3cc(-c4ccccc4)nc3ccc21	MCF10A rereplic 8.2µM, SW480 rerep 7.3µM, S2 tox inconclusive, ATXN2 expr inh inconclusive
Fc1ccc(-n2cc(CNCCc3ccncc3)c(-c3ccccc3Cl)n2)cc1	none
COC(=O)C1=C(C)OC(N)=C(C#N)C1c1ccccc1 (configuration not stated)	none
CCN(C(=O)Cn1ncc2c(=O)oc3ccc(C)cc3c21)c1cc(OC)ccc1OC	none (no result: MCF10A rereplic, SW480 rerep, S2 tox, ATXN2 expr inh, IL1B secr inh)
N#CC1=C(N)Oc2cc(N)ccc2C1c1ccc(F)cc1F (configuration not stated)	MCF10A rereplic 21µM, SW480 rerep 23µM
Cc1noc(C)c1CSc1nc2ccccc2nc1NS(=O)(=O)c1ccc(Cl)cc1	MCF10A rereplic 2.6µM, PINK1 modulator inconclusive
COC(=O)C1=C(C)NC(=O)NC1c1ccc(N2CCC(c3ccccc3)=N2)cc1 (configuration not stated)	MCF10A rereplic 5.2µM, SW480 rerep 2.1µM, ATXN2 expr inh inconclusive, IL1B secr inh -69 (no result: S2 tox)
COCC(=O)Nc1cc(C(=O)N2CC3CC4CC(C3)CC2C4)c2c(c1)nc(-c1ccncc1)n2C	none (no result: MCF10A rereplic, SW480 rerep, ATXN2 expr inh, IL1B secr inh)
COc1ccc(/C=C2/SC(=S)NC2=O)cc1OCc1ccccc1	MCF10A rereplic inconclusive, S2 tox inconclusive
